Experiment [1] is described as follows: qHTS of pediatric cancer cell lines to identify multiple opportunities for drug repurposing: Confirmatory screen for Rh41 cells (AID 1347123).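 Also: 48 h compound exposure; nearly all actives have a fitted effect of over 60% in size.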 Also: potency is read from the fitted curve at half-maximal effect. An outline of the steps: (§1)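 Cells (500-1,000/well) rested 5 h, then received compounds for 48 h; metabolically active cells were measured by CellTiter-Glo luminescence. Final concentrations spanned up to 46 µM (MIPE, 11-point) or 0.59 nM-46 µM (NPC, 8-point) in primary screens, 11-point in follow-ups.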

The nature of experiment [2]: qHTS of pediatric cancer cell lines to identify multiple opportunities for drug repurposing: Confirmatory screen for RD cells (AID 1347124).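 Also: cells exposed to compound for 48 h before viability readout; nearly all actives have a fitted effect of over 65% in size.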 Also: potency is read from the fitted curve at half-maximal effect. The method, boiled down:
as §1

Experiment [3] is described as follows: qHTS of pediatric cancer cell lines to identify multiple opportunities for drug repurposing: Confirmatory screen for Rh30 cells (AID 1347126). Also: nearly all actives have a fitted effect of over 55% in size. Also: potency is read from the fitted curve at half-maximal effect. The method, boiled down: as §1
A short description of experiment [4]: qHTS of pediatric cancer cell lines to identify multiple opportunities for drug repurposing: Confirmatory screen for OHS-50 cells (AID 1347128).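 Also: compound exposure lasted 48 h at 37 degrees C; nearly all actives have a fitted effect of over 55% in size.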 Also: potency is read from the fitted curve at half-maximal effect. The method, boiled down: as §1
Experiment [5] can be described thus: qHTS of pediatric cancer cell lines to identify multiple opportunities for drug repurposing: Confirmatory screen for SK-N-SH cells (AID 1347129).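 Also: cells exposed to compound for 48 h before viability read; nearly all actives have a fitted effect of over 60% in size.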 Also: potency is read from the fitted curve at half-maximal effect. An outline of the steps:
as §1

Another experiment addresses Furin (Homo sapiens) (UniProt P09958). In words: Furin counterscreen qHTS for Zika virus inhibitors (AID 1347149).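 Also: purified recombinant full-length human furin enzyme at 5 nM; fluorescence gain from furin cutting a BOC-RVRR-AMC peptide substrate over 15 min; top concentration of the series differs between compounds; nearly all actives have a fitted effect of over 70% in size.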 An outline of the steps:
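Fluorogenic cleavage of BOC-RVRR-AMC (2 microM final, Km ~15 µM) was monitored (ex 340, em 450 nm) at 37C after 15 min RT preincubation of 5 nM furin with compounds in HEPES pH 7.0 buffer with CaCl2 and Triton X-100. Percent inhibition was fitted to a 4-parameter Hill curve.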

Experiment [6] deals with Zika virus NS2B-NS3 protease (unlinked). As to the kind of experiment: Optimization of GU AMC qHTS for Zika virus inhibitors: Unlinked NS2B-NS3 protease assay (AID 1347151). Also: series mostly up to about 52 µM; nearly all actives have a fitted effect of over 80% in size. The method, boiled down: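 Percent inhibition is derived from the 15-min change in AMC fluorescence, normalized against no-inhibitor and no-enzyme controls, then fitted to a 4-parameter Hill curve. Aprotinin was the intraplate control.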

For experiment [7], the system named is Zika virus NS2B-NS3 protease (unlinked complex). In words: Primary screen GU Rhodamine qHTS for Zika virus inhibitors: Unlinked NS2B-NS3 protease assay (AID 1347159). Also: nearly all actives have a fitted effect of over 60% in size. An outline of the steps: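 A qHTS format was used, with compound concentrations ranging up to 114 microM. Each compound was preincubated with 25 nM NS2B-NS3 protease, and the substrate was then added at 1.5 microM. Curves were fitted with a 4-parameter Hill model.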

The subject of experiment [8] is Zika virus NS2B-NS3 protease (linked construct). As to the kind of experiment: Primary screen NINDS Rhodamine qHTS for Zika virus inhibitors (AID 1347160). Also: nearly all actives have a fitted effect of over 55% in size. The method, boiled down: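 Kinetic fluorescence (Ex 480 nm, Em 540 nm) over 15 min with 1.5 microM Rhodamine110 peptide and 25 nM linked protease.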
For experiment [9], the system named is Zika virus NS2B-NS3 protease (linked). As to the kind of experiment: 384 well plate NINDS AMC confirmatory qHTS for Zika virus inhibitors (AID 1347163). Also: potency is read from the fitted curve at half-maximal effect; nearly all actives have a fitted effect of over 50% in size. Conditions: Recombinant NS2B-NS3 protease, Ac-VKTGKR-AMC fluorescence. The method, boiled down:
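Linked NS2B-NS3 protease (final 5 nM, 30 nM or 60 nM) was preincubated with compounds (final up to 1 mM) for ~15 minutes. Ac-VKTGKR-AMC substrate (final 30 microM) then reacted for 25 minutes at room temperature in the dark. Fluorescence (ex 355/em 460 nm) was normalized to no-enzyme and no-inhibitor controls.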

Experiment [10] can be described thus: qHTS of pediatric cancer cell lines to identify multiple opportunities for drug repurposing: Confirmatory screen for Rh18 cells (AID 1347125). Also: nearly all actives have a fitted effect of over 55% in size. Also: potency is read from the fitted curve at half-maximal effect. An outline of the steps:
as §1

Experiment [11] relates to Zika virus NS2B-NS3 protease. In words: Primary screen GU AMC qHTS for Zika virus inhibitors (AID 1347154). Also: nearly all actives have a fitted effect of over 70% in size. An outline of the steps:
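Fluorogenic AMC-substrate cleavage by noncovalent NS2B-NS3 protease complex (25 nM, pH 8.0 Tris buffer with Tween 20) followed for 15 minutes at room temperature (~20% conversion). Percent inhibition from ex340/em450 signal change, fitted by 4-parameter Hill equation.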

Results filed as inconclusive are left out. Calls of active or inactive are those of the source. Calls follow the shape of the dose curve; as a rule, active = well fitted curve in the direction sought with a large enough effect; inconclusive = small, poorly fitted or top-dose-only effect, or another doubt; inactive = no such curve, though single readings can be large; an effect the other way counts as inactive or inconclusive.

Consider 8 compounds from PubChem BioAssay (NCATS).

Chain of Furin (Homo sapiens) (P09958 whole entry, looked up): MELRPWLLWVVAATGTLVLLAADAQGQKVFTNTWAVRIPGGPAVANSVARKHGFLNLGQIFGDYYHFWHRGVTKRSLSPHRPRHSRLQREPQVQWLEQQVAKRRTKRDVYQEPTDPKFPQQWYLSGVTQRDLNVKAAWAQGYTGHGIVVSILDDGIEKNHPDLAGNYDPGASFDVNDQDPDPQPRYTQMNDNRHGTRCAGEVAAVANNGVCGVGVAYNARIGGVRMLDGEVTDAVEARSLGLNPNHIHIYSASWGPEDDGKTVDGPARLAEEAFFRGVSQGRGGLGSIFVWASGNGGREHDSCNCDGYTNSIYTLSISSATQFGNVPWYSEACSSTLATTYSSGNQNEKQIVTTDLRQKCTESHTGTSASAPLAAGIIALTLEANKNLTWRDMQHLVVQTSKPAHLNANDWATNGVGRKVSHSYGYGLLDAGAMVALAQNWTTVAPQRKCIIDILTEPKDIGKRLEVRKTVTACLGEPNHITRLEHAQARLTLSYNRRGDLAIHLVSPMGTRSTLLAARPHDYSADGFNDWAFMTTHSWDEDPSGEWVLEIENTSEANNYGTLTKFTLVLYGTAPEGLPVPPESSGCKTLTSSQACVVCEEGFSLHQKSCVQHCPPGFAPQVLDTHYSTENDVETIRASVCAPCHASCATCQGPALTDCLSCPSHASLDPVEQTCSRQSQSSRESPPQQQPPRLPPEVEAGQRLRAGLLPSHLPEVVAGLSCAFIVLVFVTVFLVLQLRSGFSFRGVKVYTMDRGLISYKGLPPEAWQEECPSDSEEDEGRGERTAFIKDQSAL

`CC(=O)Nc1ccc([C@H](C)C(=O)Nc2ncc(C(C)C)s2)cc1`: the Potency in experiment [1] is 9.27 µM (active); in experiment [2] it was 7.37 µM (active); in [3] it was 2.08 µM (active); in [4] it was 7.37 µM (active); in experiment [5], 6.62 µM (active); in [9], 112 µM (active). Also, the Potency entry (with Furin (Homo sapiens); in experiment [6]; in experiment [7]; in experiment [8]) was “inactive” in each case.

As for `CC1(C)S[C@H]2[C@H](NC(=O)[C@@H](N)c3ccc(O)cc3)C(=O)N2[C@@H]1C(=O)O`, the Potency entry in experiment [1], in [2], in experiment [10], in experiment [3], in [4] and in [5] was “inactive” each time. For the same compound, the Potency result in experiment [11] is “inactive”.

`CC1(C)CCC2=C(O1)c1ccccc1C(=O)C2=O`: the Potency in experiment [1] was 8.27 µM (active); in [2], 0.465 µM (active); in [3], 20.8 µM (active). In experiment [11], the Potency entry was “inactive”.

With `Oc1ccc(C2CCN(c3ccnc4ccccc34)CC2)cc1O`, the Potency in [1] is 5.85 µM (active); in experiment [2], 0.928 µM (active); in [5], 20.9 µM (active). In experiment [10], the Potency entry is “inactive”.

As for `O=c1[nH]cnc2c1ncn2[C@H]1CC[C@@H](CO)O1`, the Potency entry in [1], in experiment [2], in [3], in [4], in experiment [5] and in experiment [7] was “inactive” in each case. Besides, the Potency entry in experiment [8] was “inactive”.

Take `O=C1NC(=O)C(=Cc2ccc3c(c2)OC(F)(F)O3)S1`: the Potency result in experiment [1], in [2], in [10], in [3], in [4] and in experiment [5] was “inactive” in each case. The Potency result in experiment [11] was “inactive”.

Consider `O=C(O)c1ccc(-c2cc3cccnc3c(-c3ccc4nonc4c3)n2)cc1`, for which the Potency in [1] was 7.37 µM (active); in experiment [2] it was 7.37 µM (active); in experiment [4], 6.57 µM (active). In addition, the Potency entry in experiment [5] and in experiment [11] was “inactive” throughout.

With `C=C1C(=O)[C@@]23C(CC[C@@H]1[C@H]2O)[C@@]12CO[C@]3(O)[C@@H](O)[C@@H]1C(C)(C)CC[C@@H]2O` (some centres not stated), the Potency is 2.93 µM (active) in [1]; 14.7 µM (active) in experiment [10]; 5.85 µM (active) in experiment [3]; 20.8 µM (active) in experiment [4]; 10.5 µM (active) in experiment [5]. Also, the Potency entry in experiment [11], in experiment [7] and in experiment [8] was “inactive” throughout.
